High-throughput results (PubChem)
Hits are enriched below; roughly 3.1% of the tested compounds scored in any of these assays.
Tau FP inhib – blocks human tau fibril formation measured by polarization | P10636 | K18 P301L tau heparin fibrillization, Alexa594 FP, 6 h | Potency, µM (highest dose often 57.7 µM), inactives show at the top dose activity, negative = inhibition, actives largely listed as inhibitors | 280,000 compounds, 0.39% hits | AID 1468; further: nearly all actives have a fitted effect of over 55% in size
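Compound effects on tau fibrillization are measured by Alexa 594 fluorescence polarization (ex 555, em 632 nm). K18 P301L tau is used at 15 uM with 0.24 uM labeled tracer, and 20 uM heparin induces aggregation over 6 hr at 37 C.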
TexasRed fluor – alters Texas Red total fluorescence, flagging assay interference. 280,000 compounds, 0.29% hits. TRb/SRC2 Texas Red total fluorescence interference. AID 1479. Potency, µM (titrated, usually from 106 µM), for inactives: top-dose fluorescence change, negative = quenching; active means well fitted curve in either direction with a large enough effect; inconclusive means small, poorly fitted or top-dose-only effect
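Human TRβ ligand-binding domain (0.6 uM) and Texas Red SRC2 peptide (20 nM) in Tris buffer with 1 uM T3 and 5% DMSO were incubated with pinned compound for 5 hr at ambient temperature. Total fluorescence was computed as S + 2P (555/632 nm).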
Tau fluor counter – counter-screen for tau fibril formation inhibitors; 280,000 compounds, 0.93% hits; tau K18 P301L Alexa594 fluorescence, heparin fibrillization; Potency, µM (titrated, usually from 57.7 µM), for inactives: top-dose activity change, negative = decrease; further: nearly all actives have a fitted effect of over 55% in size
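Human tau K18 P301L (15 uM unlabeled, 0.24 uM Alexa 594-labeled) in 100 mM sodium acetate pH 7 with 20 uM heparin, 6 hr at 37 C. ThT 30 uM added, 1 hr ambient; Alexa 594 FP and total fluorescence read at 555/632 nm.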
Tau fibril ThT – tau fibrillization inhibition (ThT binding). Potency, µM (highest dose often 57.4 µM), for inactives: top-dose activity, negative = inhibition, usual class: inhibitors. 270,000 compounds, 2.1% hits. recombinant tau K18 P301L (four-repeat tau fragment), heparin-induced fibrillization, ThT fluorescence; further: nearly all actives have a fitted effect of over 55% in size
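Recombinant human tau K18 fragment […] carrying P301L, 15 uM unlabeled plus 0.24 uM Alexa 594-labeled, was fibrillized with 20 uM heparin in 100 mM sodium acetate pH 7 for 6 hr at 37 C; 30 uM ThT fluorescence read after 1 hr.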
TRb-SRC2 inh – disrupts binding of human TR beta to SRC2; P10828; TRbeta-SRC2 peptide binding, fluorescence polarization; receptor liganded with 1 µM T3; Potency, µM (series often up to 106 µM), without a hit: top-dose activity change, negative = inhibition, most hits filed as inhibitors; 280,000 compounds, 0.065% hits;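 further: plate controls were bound peptide for no effect and peptide without receptor for full effect; nearly all actives have a fitted effect of over 50% in size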
Target sequence (P10828 whole entry, looked up): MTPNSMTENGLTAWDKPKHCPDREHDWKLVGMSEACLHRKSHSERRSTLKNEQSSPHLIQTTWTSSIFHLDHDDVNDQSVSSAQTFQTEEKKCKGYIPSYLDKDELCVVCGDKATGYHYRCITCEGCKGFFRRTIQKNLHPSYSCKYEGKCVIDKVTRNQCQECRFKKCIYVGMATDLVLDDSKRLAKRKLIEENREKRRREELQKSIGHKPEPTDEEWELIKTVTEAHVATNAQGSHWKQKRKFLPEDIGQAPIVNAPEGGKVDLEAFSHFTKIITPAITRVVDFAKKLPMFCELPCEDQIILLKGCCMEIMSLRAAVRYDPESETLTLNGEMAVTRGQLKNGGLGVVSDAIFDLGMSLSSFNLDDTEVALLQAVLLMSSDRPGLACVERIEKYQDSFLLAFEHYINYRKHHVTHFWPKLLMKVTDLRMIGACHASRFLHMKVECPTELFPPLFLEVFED
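TRb LBD 0.6 uM + Texas Red SRC2 peptide 20 nM, 1 uM T3, Tris buffer w/ 5% DMSO; compound pinned, 5 h RT; FP read ex 555/em 632; normalized to unbound and bound controls.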
An asterisk follows results filed as active; ? = inconclusive; . = no result shown; [ ] = remark or other dose. Unless noted, the call rests on the fitted dose curve; in most records, active means well fitted curve in the direction sought with a large enough effect; inconclusive means small, poorly fitted or top-dose-only effect, or another doubt; inactive means no such curve, though single readings can be large; an effect the other way counts as inactive or inconclusive. Unless noted, on the % scale 0 is the no-effect control and ±100 the full control effect; potency means the concentration at half of the fitted maximal effect.

SMILES	Tau FP inhib	TexasRed fluor	Tau fluor counter	Tau fibril ThT	TRb-SRC2 inh
Cc1cc(=O)c2c(O)cc(O)c(C)c2o1	?	-3%	28µM*[quencher]	25µM*	-2%
O=S(=O)(c1ccc2nc(-c3ccccc3)[nH]c2c1)N1CCN(c2cccc(Cl)c2)CC1	?	-7%	?	-4%	-1%
Cc1ccc(NC(=O)Cc2coc3ccc(C(C)C)cc23)cc1Cl	?	0.16µM*[quencher]	?	-13%	-28%[53 µM]
COc1ccc(/C=N/Nc2ccc([N+](=O)[O-])cc2S(=O)(=O)N2CCN(C)CC2)cc1	-8%	-8%	-7%	?	-5%
C=CC1=C(C)C2=Cc3c(C=C)c(C)c4[n]3[Sn+2][n]3c(c(C)c(CCC(=O)O)c3=CC3=NC(=C4)C(C)=C3CCC(=O)O)=CC1=N2	18µM*	?	-12%	?	13µM*
O=C(NC1CCCC1)c1c[nH]c2ccc(S(=O)(=O)Nc3cccc(C(F)(F)F)c3)cc2c1=O	10µM*	-1%	?	11%	-7%
Cc1ccc(CCNC(=O)C(CC(C)C)NS(=O)(=O)c2ccc3c(c2)oc(=O)n3C)cc1 (stereo unspecified)	-9%	-1%	-1%	9%	-8%
Cc1cc2cc3c(cc2nc1SCc1ccccn1)OCCO3	-2%	1%	-7%	-10%	1%
COc1cc(OC)c(NC(=O)c2ccco2)cc1Cl	-3%	0%	-9%	-5%	-2%
O=c1c(-c2cc(-c3ccccc3)nc3c2COc2ccccc2-3)coc2ccc(Cl)cc12	-8%	20µM*[quencher]	-13%	-2%	-8%
CCOc1ccc2[nH]c(=O)c(CN(Cc3ccco3)Cc3nnnn3Cc3ccccc3)cc2c1	-7%	3%	-18%	?	10%
CCS(=O)(=O)c1ccc(C(=O)NC2CC2)c(Cl)c1Cl	0%	0%	-6%	-6%	1%
N#C/C(=C\c1ccccc1)c1nc(-c2cc3c(ccc4ccccc43)oc2=O)cs1	?	0.28µM*[quencher]	-13%	2%	-29%[53 µM]
COc1cc(OC)cc(C(=O)Nc2ccc3nc(N4CCC(C)CC4)cc(C)c3c2)c1	?	-4%	4µM*[quencher]	?	4%
